RORgamma inh: inhibitors of mouse ROR gamma transcriptional activity | Drosophila S2 Gal4-RORgamma UAS-luciferase reporter, 20 h | Potency, µM (series often up to 53.6 µM), actives largely listed as inhibitors | 310,000 compounds, 5.4% hits; also: nearly all actives have a fitted effect of over 60% in size
Target sequence (P51450 whole entry, looked up, the tested form may be a part): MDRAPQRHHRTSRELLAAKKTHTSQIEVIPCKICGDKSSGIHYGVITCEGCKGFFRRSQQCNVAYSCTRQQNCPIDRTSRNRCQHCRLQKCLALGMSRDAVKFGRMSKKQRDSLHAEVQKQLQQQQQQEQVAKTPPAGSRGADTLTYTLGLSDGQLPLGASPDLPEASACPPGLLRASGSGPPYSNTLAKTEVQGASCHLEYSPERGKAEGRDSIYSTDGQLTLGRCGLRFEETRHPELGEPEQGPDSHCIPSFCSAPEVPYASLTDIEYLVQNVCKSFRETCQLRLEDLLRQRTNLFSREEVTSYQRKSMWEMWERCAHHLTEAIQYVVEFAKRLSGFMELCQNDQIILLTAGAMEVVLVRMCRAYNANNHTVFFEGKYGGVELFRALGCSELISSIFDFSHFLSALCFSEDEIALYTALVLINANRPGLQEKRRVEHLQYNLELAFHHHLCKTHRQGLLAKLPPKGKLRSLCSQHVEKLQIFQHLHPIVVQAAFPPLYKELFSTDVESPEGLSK
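In this cell-based reporter format, copper sulfate (700 uM final) drives Gal4–ROR gamma fusion expression from a metallothionein promoter in Drosophila Schneider cells; compounds preincubated 1 hr, reporter read after 20 hr at ambient temperature.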
PINK1 modulator: PINK1 expression modulation; Potency, µM (top dose mostly 76.6 µM), usual class: activators; 410,000 compounds, 0.2% hits; PINK1 immunofluorescence, high-content cytometry, 24 h; active = well fitted activation curve with a large enough effect; inconclusive = small, poorly fitted or top-dose-only effect; cell line not stated here; also: nearly all actives have a fitted effect of over 65% in size
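PINK1 protein, normally rapidly degraded, was detected by immunofluorescence after 24 hour compound treatment of a stable cell line. Titration data (5 concentrations) came from laser-scanning cytometry, with CCCP-treated wells as controls.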
VP16 counter: Gal4-VP16 reporter inhibition counter-screen; AID 2546; Potency, µM (top dose mostly 53.6 µM), usual class: inhibitors; 310,000 compounds, 3.5% hits; Drosophila S2 Gal4-VP16 UAS-luciferase, luminescence, 20 h;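 also: Gal4-VP16 expression switched on by copper sulfate through the metallothionein promoter; nearly all actives have a fitted effect of over 50% in size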
Epigenetic reg: regulators of epigenetic silencing causing reporter derepression in mouse cells. AID 1865. 280,000 compounds, 0.2% hits. murine LDR cells, GFP reporter derepression, 30 h. Potency, µM (titrated, usually from 53.9 µM), most hits filed as activators; also: nearly all actives have a fitted effect of over 60% in size
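GFP-positive cell count by laser-scanning cytometry (objects 20–120 um) after 30 h, 37 C compound exposure of murine LDR cells; reporter is CMV-GFP integrated at a silenced locus, inducible by HDAC or DNMT inhibitors.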
Sfp inh: blocks B. subtilis Sfp PPTase activity | AID 1490 | Biochemical Sfp PPTase activity, qHTS | Q9F4F7 | 310,000 compounds, 3.5% hits | Potency, µM, hits mostly inhibitors;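 also: the enzyme is Sfp with the accession as filed and its product quenches rhodamine fluorescence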
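Fluorescence-quenching assay: 15 nM Sfp-PPTase preincubated 15 min at room temperature with compound, then 5 uM rhodamine-CoA and 12.5 uM BHQ-2-labelled YbbR peptide added. Fluorescence (ex 525/em 598 nm) read at start and after 30 min; difference gives rate.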
ClpP mod: qHTS Assay for Activators of ClpP; Potency, µM (top dose mostly 57.5 µM); AID 651965, 2013; 340,000 compounds, 1.9% hits; ATP-dependent Clp protease proteolytic subunit (Bacillus subtilis (strain 168)), P80244; purified B. subtilis ClpP, FRET peptide cleavage, 20 min; active = well fitted falling curve with a large enough effect; inconclusive = small, poorly fitted or top-dose-only effect; inactive = no such curve, though single readings can be large or run the other way; also: the source files actives as falling curves though it sought activators and does not explain the sign; nearly all actives have a fitted effect of over 65% in size
Target sequence (P80244 whole entry, looked up): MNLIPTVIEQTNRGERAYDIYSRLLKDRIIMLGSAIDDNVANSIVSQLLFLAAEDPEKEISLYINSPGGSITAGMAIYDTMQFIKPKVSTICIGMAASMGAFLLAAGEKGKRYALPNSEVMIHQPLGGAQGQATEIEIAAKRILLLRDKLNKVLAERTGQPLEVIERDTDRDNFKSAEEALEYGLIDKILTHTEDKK
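Buffer: 100 mM Tris/HCl pH8, 100 mM KCl, 0.05% low protease BSA, 2.5% glycerol, 0.01% Tween-20. ClpP 10 microg/mL final; 20 min RT; delta FRET normalized to ADEP and DMSO controls.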
Numbers stand for hits; 0 = inactive; ? = inconclusive; - = no result shown; ! = a repeat was not active; [ ] = another dose, or the depositor's remark. Most compounds without a hit are left out; they make up all but 8.1% or so of the library. Unless noted, calls follow the shape of the dose curve; as a rule, active = well fitted curve in the direction sought with a large enough effect; inconclusive = small, poorly fitted or top-dose-only effect, or another doubt; inactive = no such curve, though single readings can be large; an effect the other way counts as inactive or inconclusive.

SMILES	RORgamma inh	PINK1 modulator	VP16 counter	Epigenetic reg	Sfp inh	ClpP mod
CC(=O)NC1C(=O)N(CCN2CCOCC2)c2ccc(Cl)cc21 (centres undefined)	0	0	0	-	?	-
CC1(C)C2CCC1(C)C(Nc1ccccc1)C2 (centres undefined)	0	0	0	0	0	0
CCn1c(C(C)NC(=O)c2cccs2)n[nH]c1=S (centres undefined)	0	?	0	0	0	0
Cc1ccc(S(=O)(=O)Nc2cccc3ncccc23)s1	0.282µM	0	0.562µM	0	0	0
O=C(Nc1nc2ccccc2[nH]1)C12CC3CC(CC(C3)C1)C2	6.3µM	0	10µM	0	0	0
CC(=O)NCCC(=O)Nc1sc2c(c1-c1nc3ccccc3[nH]1)CCCC2	0	0	0	0	?	?
COc1cccc(NC(=S)NC(=O)/C=C/c2ccc(F)cc2)c1	7.1µM	0	?	-	0	0
Cc1nc2sccn2c(=O)c1S(=O)(=O)NCc1ccc(F)cc1	-	0	-	0	-	0
COc1cc(/C=C/C(=O)NCc2cccnc2)cc(OC)c1OC	0	0	0	0	0	25µM
COc1ccc(N2C(=O)c3ccccc3NC23CCCC3)cc1	0	0	0	0	0	-
C=CCNC(=S)/C(=C(\[O-])c1ccc(Cl)cc1)[n+]1ccccc1	0	0	0	0	8.9µM	-
COc1ccc(NC(=S)N=Nc2c(O)[nH]c3ccccc23)cc1	1.3µM	0	3.5µM	0	0	0
CCNCc1cc(Cl)c(OCc2ccccc2)c(OCC)c1	0	0	0	0	0	-
Cc1ccc(-c2csc3n[nH]c(=S)n23)cc1	2.5µM	0	8.9µM	0	13µM	0
Oc1ccc(-c2cnccn2)cc1CN1CCN(C2CCCCC2)CC1	-	0	-	-	-	-
CC1=C(C(N)=O)C(c2ccccc2[N+](=O)[O-])n2ncnc2N1 (centres undefined)	0	0	0	-	40µM	0
Cc1ccc(CNC(=O)c2cc(-c3ccc(C)c(C)c3)nc3ccccc23)cc1	-	0	-	0	-	0
CCCc1cc(C(=O)N/N=C/c2ccc(CC)s2)c2ccccc2n1	2.8µM	0	6.3µM	0	0	0
CC(C)(C)c1cc(NC(=O)CSc2nnc(NCc3ccccc3)s2)n(-c2ccccc2)n1	?	0	?	0	0	0
COC(=O)c1c(N)n(-c2ccc(OC)c(OC)c2)c2nc3ccccc3nc12	-	0	-	0	-	0
CCC(C)(C)n1nnnc1C(c1cc2cc(C)cc(C)c2[nH]c1=O)N1CCN(C(=O)c2ccco2)CC1 (centres undefined)	0	-	0	0	45µM	?
Cc1ccc(NC(=O)c2ccc(COc3ccccc3[N+](=O)[O-])o2)nc1	-	0	-	-	-	0
COC(=O)c1ccc(Sc2nnnn2-c2ccccc2)c([N+](=O)[O-])c1	13µM	0	?	0	0	0
O=C(NNC(=S)Nc1ccc(Cl)cc1Cl)c1ccncc1	?	0	11.2µM	0	0	0
Cc1nc2ccn(Cc3cccnc3)c(=O)c2cc1C(=O)N1CCN(c2ccccc2)CC1	-	0	-	0	-	0
SMILES	RORgamma inh	PINK1 modulator	VP16 counter	Epigenetic reg	Sfp inh	ClpP mod
COc1ccccc1-c1noc(-c2ccc(NC3CCCC3)c([N+](=O)[O-])c2)n1	-	0	-	0	-	0
COc1cc(C(C[N+](=O)[O-])c2c(C)[nH]c3ccccc23)ccc1O (centres undefined)	0	0	0	0	0	0
CCOC(=O)c1ccc(NC(=S)NC2CCCC2)cc1	?	0	?	0	0	0
CCS(=O)(=O)n1nc(-c2ccco2)nc1SC	?	0	0	0	35µM	0
COc1ccc(-n2cc(-c3ccccc3)c3c(NC4CCCCC4)ncnc32)cc1	-	0	-	0	-	?
Clc1ncnc2scc(-c3ccccc3)c12	?	-	0	0	0	0
COc1ccc(CCNc2ncnc3sc(C)cc23)cc1OC	?	0	0.4µM	-	0	-
CC(C)=CCC1(CC=C(C)C)C(=O)C(C(=O)c2ccccc2)=C2OC(C)(C)CCC2(CC=C(C)C)C1=O (centres undefined)	0[10 µM]	-	0[10 µM]	0[10.1 µM]	0	-
O=S(=O)(c1ccccc1)c1nc(-c2ccco2)oc1NCCCN1CCOCC1	0	0	0	0	?	0
CCOc1ccc(CCNC(=O)Cn2c(-c3cccs3)cc3cc(F)ccc32)cc1OCC	-	0	-	0	-	0
Cc1cccc(NC(=S)N2CCN(S(=O)(=O)c3cccc(F)c3)CC2)c1	11µM	0	0	0	0	-
COc1ccccc1N1CCN(C(=O)c2ccc3c(=O)n(Cc4ccco4)c(=S)[nH]c3c2)CC1	6.3µM	0	?	0	0	0
CC(=O)Nc1sc(-c2ccccc2)nc1-c1ccccc1	0	0	?	0	0	-
S=c1nc[nH]c2nc[nH]c12	0	0	0	0	40µM!	0
Cn1nccc1C(=O)NC1CCCc2c1cnn2-c1ccc(C(C)(C)C)cc1 (centres undefined)	?	0	2.5µM	-	0	0
N#Cc1cc(-c2ccccc2)c[nH]c1=O	?	0	0	0	0	7.9µM
Cc1ccc(/C=N/NC(=O)c2nnn(-c3nonc3N)c2CN(C)c2ccccc2)s1	18µM	0	?	-	0	0
Cc1ccc(NC(=S)/C(=C(\[O-])c2ccc(F)cc2)[n+]2ccccc2)cc1	0	0	0	0	45µM	-
C=CCNC(=O)N1CCCC(N2CCN(c3ccccc3OC)CC2)C1 (centres undefined)	0	0	0	-	0	16µM
COc1ccc(N2CC(NC(=O)/C=C\c3ccc(OC)c(OC)c3)CC2=O)cc1 (centres undefined)	-	0	-	0	-	32µM
CCC(C)NC(=O)c1c(C)oc2ncn(CC(C)C)c(=O)c12 (centres undefined)	-	0	-	0	-	0
CC(NC(=S)Nc1ccccc1Cl)C(c1cccs1)N1CCCC1 (centres undefined)	7.9µM	0	?	0	0	-
Cc1c(C(=O)NCc2ccc(F)cc2)sc2ncnc(NCC3CCCO3)c12 (centres undefined)	-	0	-	-	-	-
COc1ccccc1CNC(=O)C(=O)NCC(c1cccnc1)N1CCN(c2ccccc2)CC1 (centres undefined)	-	0	-	0	-	0
Cn1ccnc1Sc1ccc(C(N)=O)cc1[N+](=O)[O-]	?	0	0	0	0	32µM
SMILES	RORgamma inh	PINK1 modulator	VP16 counter	Epigenetic reg	Sfp inh	ClpP mod
COc1ccc(Cn2c(=S)[nH]c3ccccc32)cc1	10µM	0	?	0	0	0
COCCNC(=S)N/N=C/c1ccc(-c2ccc([N+](=O)[O-])cc2)o1	4.5µM	45µM	10µM	?	?	0
O=C(NCc1nnnn1-c1ccc(F)c(F)c1)c1ccc(S(=O)(=O)N2CCOCC2)cc1	-	0	-	-	-	35µM
CCS(=O)(=O)NCc1c(C)ncc2c1CCN(C(=O)c1ccc(F)cc1)C2	-	0	-	-	-	-
O=C(Nc1ccc(C(=O)OCc2cc(=O)n3nc(C4CC4)sc3n2)cc1)c1ccccc1	-	0	-	?	-	0
COc1cccc(NC(=O)CSc2nnc(-c3ccco3)c(-c3ccco3)n2)c1	0	0	0	-	10µM	-
CCCC(=O)Nc1cccc(-c2nc3cc(C)c(C)cc3o2)c1	0	0	?	0	0	22.4µM
CCCCN(CCCC)C1=C(C(=O)c2ccccc2)N(C)S(=O)(=O)c2ccccc21	-	0	-	0	-	0
CCC1CN(CCNC(=O)c2cc(C(C)C)nn2C)Cc2cc(OC)ccc2O1 (centres undefined)	-	0	-	-	-	-
